Reference: PubChem BioAssay
Activity calls are given as the source filed them.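 How the source made its calls, unless noted: active means visually confirmed hit in the image check and inhibition above 20%; inconclusive means visually confirmed hit but inhibition not above 20%; inactive means no visual hit in the image check.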

Assays:
[1] = inhibitors of TNFa-induced NFkB p65 translocation, primary screen, imaging, HUVEC, MLSMR starter and 10KST1 sets (AID 438;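 active means inhibition above 20% together with a positive visual image hit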;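 further: compound added about 3h40 before a 20 min TNFalpha stimulation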;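 on inhibition: signal is the nuclear over cytoplasmic p65 intensity ratio per well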); settings: HUVEC TNFa-induced p65 nuclear translocation; cell count: measured here: nuclei count (cytotoxicity indicator), at 2.08 µM; inhibition: at 2 µM, stronger effect = higher value, 0% TNFa-plus-vehicle, 100% no-TNFa wells
[2] = reduction of polyQ htt aggregates in cells – imaging, exon1htt(103Q)mCFP cells, high-content imaging, primary screen (AID 483;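 active means visual image review flags a hit and inhibition of aggregation exceeds 20%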;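 further: compound exposure lasted 3 days before fixation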;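 on nuclei count: percent of the per-plate median nuclei count of sample wells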); settings: exon1htt(103Q)mCFP cell line, aggregate imaging, at 2 µM; inhibition of aggregation: stronger effect = higher value; nuclei count: measured here: cell count, toxicity
[3] = endothelial E-selectin expression blockers – imaging, HUVEC, immunofluorescence, MLSMR starter and 10KST1 sets, primary screen (AID 487); settings: HUVEC TNFalpha-induced E-selectin immunofluorescence imaging, at 2 µM; inhibition: stronger effect = higher value; nuclei count: measured here: cell number, toxicity;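 on inhibition: signal is fraction of cell area covered by stained E-selectin grains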;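 on nuclei count: 100% = median nuclei count of all wells on the same plate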
[4] = target: Voltage-gated potassium channel subunit beta-2 (Rattus norvegicus) (UniProt P62483); assay: inhibitors of rat Kvbeta2 reductase activity – biochemical, NADPH fluorescence, primary screen (AID 622;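 active means fluorescence slope higher than the sample average by over 3 SD, cut at about -0.22 in these data, passing the limit was not always enough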;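 further: slope of raw intensity against log time taken from 70 to 1610 s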); settings: recombinant KvBeta, 4-cyanobenzaldehyde reduction, at 10 µM, stronger effect = higher value
Voltage-gated potassium channel subunit beta-2 (Rattus norvegicus), sequence (P62483 whole entry, looked up): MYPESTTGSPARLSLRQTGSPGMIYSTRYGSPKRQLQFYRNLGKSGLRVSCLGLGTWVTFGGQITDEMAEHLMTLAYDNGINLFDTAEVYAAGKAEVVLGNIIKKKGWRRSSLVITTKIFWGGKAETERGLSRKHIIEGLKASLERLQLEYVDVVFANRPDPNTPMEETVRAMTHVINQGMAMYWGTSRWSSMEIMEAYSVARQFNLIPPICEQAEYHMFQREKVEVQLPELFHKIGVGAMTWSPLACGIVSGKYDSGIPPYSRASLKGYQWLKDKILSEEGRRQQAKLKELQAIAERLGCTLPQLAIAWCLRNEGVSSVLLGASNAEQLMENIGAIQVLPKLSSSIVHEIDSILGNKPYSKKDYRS

[5] = target: Voltage-gated potassium channel subunit beta-2 (Rattus norvegicus) (UniProt P62483); assay: enhancers of rat Kvbeta2 NADPH turnover – biochemical, NADPH fluorescence, primary screen (AID 623;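 active means NADPH fluorescence slope more negative than the mean of all samples by about 3 SD, 99.7% confidence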;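 further: fluorescence intensity change per second fitted from 20 to 320 s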); settings: Recombinant KvBeta, NADPH fluorescence decrease slope, 10 min; at 10 µM; stronger effect = lower value
[6] = target: Alpha-2C adrenergic receptor (Homo sapiens) (UniProt P18825); assay: compounds altering alpha2C-coupled GIRK flux – cell-based, HEK293 alpha2C/GIRK1/2, thallium flux, primary screen (AID 624;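 active means fluorescence slope after compound addition differing from the mean of all screened samples at 99.7% confidence, in either direction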;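 further: slope of fluorescence ratio to pre-addition baseline per second over 15 to 24 s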); settings: thallium flux BTC fluorescence, at 10 µM, actives lie on both sides
Alpha-2C adrenergic receptor (Homo sapiens), sequence (P18825 whole entry, looked up): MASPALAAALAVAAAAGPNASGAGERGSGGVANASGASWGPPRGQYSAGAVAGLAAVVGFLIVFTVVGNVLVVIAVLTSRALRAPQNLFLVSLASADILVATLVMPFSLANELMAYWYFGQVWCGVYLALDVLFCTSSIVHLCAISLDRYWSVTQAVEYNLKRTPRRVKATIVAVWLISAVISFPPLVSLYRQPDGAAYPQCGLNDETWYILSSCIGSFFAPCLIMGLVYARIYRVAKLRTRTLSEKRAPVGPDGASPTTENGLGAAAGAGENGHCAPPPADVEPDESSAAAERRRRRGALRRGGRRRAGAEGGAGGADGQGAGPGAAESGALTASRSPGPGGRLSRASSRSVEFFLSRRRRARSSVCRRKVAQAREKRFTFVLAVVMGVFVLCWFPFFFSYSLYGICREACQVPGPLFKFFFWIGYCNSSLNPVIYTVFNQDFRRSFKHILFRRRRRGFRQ

[7] = blockers of RIG-like receptor reporter activation – cell-based, Sendai virus stimulus, luciferase, 10K MLSCN set, TLR/RLR signaling modifier project, primary screen (AID 602276;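 active means inhibition at or above 50% at 10 µM; inactive means inhibition below 50%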;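 further: firefly luciferase from ISG56 promoter only with Renilla not read in this screen; 0% = Sendai virus plus DMSO and 100% = medium plus DMSO without virus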); settings: HEK293 RL24 IRF3 luciferase reporter, at 10 µM, stronger effect = higher value
[8] = TLR3 IRF3 reporter activation blockers – cell-based, poly I:C stimulus, luciferase, 10K MLSCN set, primary screen (AID 602277;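 active means inhibition of the reporter signal at or above 50%; inactive means inhibition below 50%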); settings: HEK293-TLR3 RL24 IRF3 luciferase reporter, at 10 µM, stronger effect = higher value

Structure (SMILES)	cell count [1]	inhibition [1]	inhibition of aggregation [2]	nuclei count [2]	inhibition [3]	nuclei count [3]	fluorescence slope [4]	NADPH fluorescence slope [5]	slope [6]	inhibition [7]	inhibition [8]
CC(C)CNS(=O)(=O)c1ccc(CCC(=O)N2CCOCC2)cc1	647	1.1% (inactive)	-3% (inactive)	104%	-45.6% (inactive)	104%	-0.471 (inactive)	-4.8e-05 (inactive)	0.00694 (inactive)	8.44% (inactive)	21.1% (inactive)
CCn1c(=O)c2cc(S(=O)(=O)NCc3ccccc3)ccc2n(CC)c1=O	404	-2.3% (inactive)	-3.8% (inactive)	104%	0.2% (inactive)	126%	-0.573 (inactive)	1.7e-05 (inactive)	0.00625 (inactive)	11.6% (inactive)	3.23% (inactive)
FC(F)(F)c1nnc2sc(-c3cccs3)nn12	382	-4% (inactive)	-16.2% (inactive)	84.9%	-28.5% (inactive)	96.5%	-0.567 (inactive)	-4.5e-05 (inactive)	0.00576 (inactive)	10.9% (inactive)	11.3% (inactive)
CCOc1ccc(C(C)=O)cc1COc1ccc(-n2cnnn2)cc1	407	-8.7% (inactive)	18.3% (inactive)	80.8%	25.1% (inactive)	132%	-0.617 (inactive)	-6.6e-05 (inactive)	0.00398 (inactive)	1.13% (inactive)	-2.41% (inactive)
O=S(=O)(Nc1cccnc1)c1cc(Cl)ccc1Cl	395	2.5% (inactive)	6.1% (inactive)	99.9%	26.2% (inactive)	115%	-0.286 (inactive)	2e-06 (inactive)	0.00524 (inactive)	23.6% (inactive)	7.22% (inactive)
O=C(CCn1c(=O)oc2ccccc21)N1CCCCCC1	776	-23.3% (inactive)	-23.8% (inactive)	123%	-26.2% (inactive)	123%	-0.316 (inactive)	-5.9e-05 (inactive)	0.00656 (inactive)	-8.11% (inactive)	-6.91% (inactive)
CCCCN(C)C(=O)c1cn(C)c2ccc(S(=O)(=O)N(C)C)cc2c1=O	559	-5.1% (inactive)	15.7% (inactive)	76.4%	39.3% (inactive)	105%	-0.6 (inactive)	-3.3e-05 (inactive)	0.00635 (inactive)	6.56% (inactive)	27.1% (inactive)
CCOc1ccc(-c2nc(C#N)c(N3CCN(C)CC3)o2)cc1	447	7.9% (inactive)	-9.4% (inactive)	102%	-123% (inactive)	127%	-0.415 (inactive)	-1.8e-05 (inactive)	0.00522 (inactive)	10.5% (inactive)	11% (inactive)
CCOc1ccc(N(CC(=O)NC2CCCCC2)S(=O)(=O)c2c(C)noc2C)cc1	710	-2.8% (inactive)	33.7% (inactive)	117%	-52.9% (inactive)	112%	-0.616 (inactive)	-2.8e-05 (inactive)	0.00737 (inactive)	-0.99% (inactive)	17.1% (inactive)
COc1ccccc1NC(=O)c1cc2n(n1)C(C(F)(F)F)CC(c1ccc3c(c1)OCO3)N2 (stereo not drawn)	479	2.4% (inactive)	5.1% (inactive)	109%	-14.9% (inactive)	110%	-0.629 (inactive)	6.1e-06 (inactive)	0.00604 (inactive)	-5.6% (inactive)	-16.2% (inactive)
CCOC(=O)N1CCC(NC(=O)c2ccc(CS(=O)(=O)c3c(Cl)cccc3Cl)o2)CC1	608	-3.7% (inactive)	10.7% (inactive)	94.3%	-44.1% (inactive)	104%	-0.611 (inactive)	2.7e-05 (inactive)	0.00587 (inactive)	16.5% (inactive)	0.288% (inactive)
C/C(=N\O)C(C)/[N+]([O-])=C/c1nc(C)c(C)n1O (stereo not drawn)	611	0.2% (inactive)	12% (inactive)	106%	5.3% (inactive)	98.3%	-0.492 (inactive)	-7.2e-05 (inactive)	0.00463 (inactive)	15.5% (inactive)	20.8% (inactive)
Nc1c(C(=O)NCCN2CCOCC2)c2nc3ccccc3nc2n1-c1ccc2c(c1)OCO2	337	-8.4% (inactive)	-2.4% (inactive)	96.7%	-53.1% (inactive)	74%	-0.348 (inactive)	-6.2e-05 (inactive)	0.00388 (inactive)	11.3% (inactive)	16.5% (inactive)
COc1ccc(NC(=O)C(C)Oc2ccc(/C(C)=N\O)cc2)cc1 (stereo not drawn)	581	2.7% (inactive)	13.8% (inactive)	114%	24.1% (inactive)	105%	-0.307 (inactive)	3.7e-05 (inactive)	0.00609 (inactive)	14.5% (inactive)	19.2% (inactive)
COc1cc(-c2nnc(SCc3c(F)cccc3Cl)o2)cc(OC)c1OC	803	4.4% (inactive)	8.8% (inactive)	103%	3.2% (inactive)	106%	-0.493 (inactive)	-1.6e-06 (inactive)	0.00634 (inactive)	-11.9% (inactive)	1.41% (inactive)
CN(Cc1ccccc1)Cc1nc2c(c(=O)n(C)c(=O)n2C)n1Cc1ccc(Cl)cc1	346	-7.7% (inactive)	22.2% (inactive)	72.4%	-32.1% (inactive)	161%	-0.612 (inactive)	-1.8e-05 (inactive)	0.00317 (inactive)	-1.93% (inactive)	2.58% (inactive)
CCn1c(SCC(=O)c2ccc(OC)cc2)nnc1C(C)NC(=O)c1ccc(OC)cc1 (stereo not drawn)	449	-1.8% (inactive)	2.6% (inactive)	96.2%	-41.9% (inactive)	129%	-0.409 (inactive)	2.1e-05 (inactive)	0.00558 (inactive)	-3.91% (inactive)	9.81% (inactive)
COc1ccc(CNC(=O)CN(C(=O)c2ccc(CN3CCOCC3)o2)C2CCCC2)cc1	449	5.5% (inactive)	-0.5% (inactive)	98.3%	-94.6% (inactive)	107%	-0.613 (inactive)	-4.4e-05 (inactive)	0.00446 (inactive)	17.1% (inactive)	11.7% (inactive)
CCOC(=O)c1ccc(NS(=O)(=O)c2ccc3c(c2)oc(=O)n3C)cc1	467	1.3% (inactive)	25.3% (inactive)	72.9%	10.3% (inactive)	107%	-0.602 (inactive)	-1.1e-05 (inactive)	0.00688 (inactive)	-7.08% (inactive)	14% (inactive)
Cc1ccc(Nc2nc(CSc3nnc(-c4cccs4)o3)cs2)cc1	444	-0.2% (inactive)	31.6% (inactive)	110%	16.3% (inactive)	113%	-0.408 (inactive)	-1.4e-05 (inactive)	0.00487 (inactive)	-22% (inactive)	-60.6% (inactive)
COCCNC(=O)C(c1cccc(OC)c1)N(Cc1cccs1)C(=O)Cn1nnc2ccccc21 (stereo not drawn)	722	-15.1% (inactive)	8% (inactive)	109%	-34.3% (inactive)	109%	-0.622 (inactive)	-5.4e-05 (inactive)	0.00445 (inactive)	12.4% (inactive)	20.1% (inactive)
CNc1nnc(-c2cccc(N(C)C)c2)s1	742	-5.1% (inactive)	-2.3% (inactive)	102%	-67.7% (inactive)	91.1%	-0.135 (active)	-7.2e-06 (inactive)	0.00491 (inactive)	-27.7% (inactive)	-96.6% (inactive)
CN1C(=O)CC(N2CCC(C(N)=O)(N3CCCCC3)CC2)C1=O (stereo not drawn)	540	5.4% (inactive)	-7.1% (inactive)	111%	10.3% (inactive)	117%	-0.593 (inactive)	-4.9e-05 (inactive)	0.00424 (inactive)	15% (inactive)	16.9% (inactive)
CCSc1nnc(NC(=O)c2ccccn2)s1	351	2.9% (inactive)	13.2% (inactive)	85.6%	21.4% (inactive)	102%	-0.583 (inactive)	3.3e-06 (inactive)	0.00493 (inactive)	4.15% (inactive)	15.7% (inactive)
CCOC(=O)C1CCCN(C(=O)c2cn(C)c(=O)c3cc(OC)c(OC)cc23)C1 (stereo not drawn)	746	-16.1% (inactive)	-3.6% (inactive)	110%	0.3% (inactive)	110%	-0.468 (inactive)	-1e-06 (inactive)	0.00726 (inactive)	6.66% (inactive)	15.1% (inactive)
CCN(CC)C(=O)c1ccc(CS(=O)(=O)c2ccc(OC)cc2)o1	560	-2% (inactive)	1.4% (inactive)	102%	-67.7% (inactive)	125%	-0.599 (inactive)	-3e-05 (inactive)	0.00698 (inactive)	-17.1% (inactive)	-10.1% (inactive)
CCCCN1C(=O)C2C(C(=O)Nc3cccc(OC)c3)C3C=CC2(O3)C1C(=O)NC1CCCCC1C (stereo not drawn)	423	3.1% (inactive)	1.7% (inactive)	109%	-50% (inactive)	112%	-0.503 (inactive)	-2.7e-05 (inactive)	0.00569 (inactive)	14.1% (inactive)	24.4% (inactive)
COc1ccc(NC(=O)CN2CCN(CC(=O)Nc3cc(OC)cc(OC)c3)CC2)cc1	306	-3.6% (inactive)	8% (inactive)	89.1%	4.7% (inactive)	84.6%	-0.442 (inactive)	-0.000127 (inactive)	0.00643 (inactive)	13.3% (inactive)	32.4% (inactive)
